IMPase cell inh = membrane-permeable compound that blocks inositol monophosphatase; P97697; CHO-M1 cells, IP1 accumulation, HTRF TR-FRET ratio; inhibition (IP1 accumulation), % at 46.1 µM; 120,000 tested, under 10 active; active means well fitted curve in the direction sought with a large enough effect in the signal ratio, not every such curve was filed as active; inconclusive means small, poorly fitted or top-dose-only effect, or a change in a side signal; inactive means no such curve, though single readings can be large or run the other way; the % refers to the signal ratio;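 further: cells stimulated with carbachol in lithium chloride buffer; higher means more IMPase inhibition seen as more IP1 and lower FRET ratio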
Target sequence (P97697 whole entry, looked up): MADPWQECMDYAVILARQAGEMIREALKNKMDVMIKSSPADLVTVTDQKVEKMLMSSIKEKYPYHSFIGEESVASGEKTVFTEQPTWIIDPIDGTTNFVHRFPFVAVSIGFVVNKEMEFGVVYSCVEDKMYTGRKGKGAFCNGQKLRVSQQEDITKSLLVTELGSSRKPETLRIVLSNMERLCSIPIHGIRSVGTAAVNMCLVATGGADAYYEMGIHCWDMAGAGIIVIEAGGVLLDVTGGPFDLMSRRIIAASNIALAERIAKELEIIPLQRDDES
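Measured: the HTRF emission ratio (665/620 nm) plus the 620 nm donor channel, each fitted to the Hill equation to give AC50. Cells were CHO-M1 given compounds up to 46 uM and a 30 min carbachol stimulation at 37C.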
HPGD inh = blocks human HPGD enzyme activity | P15428 | purified HPGD, NADH fluorescence kinetic, PGE2 substrate | Potency, µM, usual class: inhibitors | 150,000 compounds, 4.3% hits | AID 894; active means well fitted inhibition curve with a large enough effect, not every such curve was filed as active; inconclusive means small, poorly fitted or top-dose-only effect, or another doubt; inactive means no such curve, though single readings can be large or run the other way
Target sequence (P15428 whole entry, looked up): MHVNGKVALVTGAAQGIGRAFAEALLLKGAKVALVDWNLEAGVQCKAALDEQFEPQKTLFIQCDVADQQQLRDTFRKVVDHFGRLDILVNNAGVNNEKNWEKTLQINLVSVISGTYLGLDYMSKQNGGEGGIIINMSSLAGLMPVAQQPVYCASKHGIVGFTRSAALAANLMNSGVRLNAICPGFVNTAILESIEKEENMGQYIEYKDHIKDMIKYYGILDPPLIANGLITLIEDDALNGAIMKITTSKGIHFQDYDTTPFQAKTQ
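20 nM HPGD preincubated 15 min at room temperature with compound in 50 mM Tris-HCl pH 8, 0.01% Tween 20. Started with 1 mM NAD+ and 30 uM prostaglandin E2; NADH fluorescence (360/450 nm) read 5 times over 30-s intervals, last minus first.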
HTT aggregate = inhibitors of mutant huntingtin aggregate formation in PC12 cells. PC12 HttQ103-GFP aggregates, Acumen cytometry, 40 h. Potency, µM (doses to about 46.1 µM), usual class: inhibitors. 220,000 compounds, 1.1% hits. AID 1688; further: nearly all actives have a fitted effect of over 60% in size
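Using laser scanning cytometry, GFP-positive aggregates were counted after lysis of PC12 cells induced with 100 nM tebufenozide to express HTT exon 1 Q103–GFP. Compounds were tested in titration.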
IMPase Li cell = IMPase inhibition in cells with lithium potentiation; CHO-M1 cells, IP1 TR-FRET (IP-One), carbachol + lithium; Potency, µM (series often up to 59.4 µM), hits mostly inhibitors; 210,000 compounds, 0.35% hits; AID 1457;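 further: IP1 builds up when IMPase is blocked and the TR-FRET signal falls; nearly all actives have a fitted effect of over 50% in size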
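CHO-M1, 2000 cells/well, 16–30 h culture; cpd + low Li+, 30 min 37C; lysis with d2-IP1/Eu-anti-IP1 Ab, 10 min RT; TR-FRET 665/620 ratio and 620 channel; AC50 via Hill.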
ALDH1A1 inh = ALDH1A1 (human) enzyme inhibition. Purified ALDH1A1, NADH fluorescence, propionaldehyde substrate. P00352. Potency, µM (highest dose often 75.3 µM), usual class: inhibitors. 220,000 compounds, 7.3% hits; active means well fitted inhibition curve with a large enough effect, not every such curve was filed as active; inconclusive means small, poorly fitted or top-dose-only effect, or another doubt; inactive means no such curve, though single readings can be large or run the other way
HTT ATP protect = protects HTT-Q103 PC12 cells, measured by ATP; Potency, µM (doses to about 56.4 µM), hits mostly activators; PC12 HTT-Q103 induced, cytoprotection, ATP luminescence, 40 h; AID 1471; 230,000 compounds, 0.14% hits; further: nearly all actives have a fitted effect of over 45% in size
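Cells were plated at 1500 per well in phenol red-free DMEM with 5% equine and 5% calf serum. Tebufenozide (100 nM final) and compounds were added, then ATPlite reagent, and luminescence was read.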
Hits are given with their value; n = inactive; u = inconclusive; x = not tested or not shown; [ ] = dose if it differs, or a comment. The list is not random: actives were taken first. Their share in the collection is about 9.4%. Unless noted, the call rests on the fitted dose curve; in most records, active means well fitted curve in the direction sought with a large enough effect; inconclusive means small, poorly fitted or top-dose-only effect, or another doubt; inactive means no such curve, though single readings can be large; an effect the other way counts as inactive or inconclusive.

SMILES	IMPase cell inh	HPGD inh	HTT aggregate	IMPase Li cell	ALDH1A1 inh	HTT ATP protect
COc1ccc(C)cc1NC(=O)C(OC(=O)c1ccc([N+](=O)[O-])o1)c1ccccc1 (stereo not drawn)	x	n	n	n	18µM	n[0.074 µM]
Cc1ccc(C(=O)Oc2ccc(C(=O)COC(=O)C3CC(=O)N(Cc4ccco4)C3)cc2)cc1 (stereo not drawn)	u	u	n	n	25µM	n[10 µM]
Cc1c(NS(=O)(=O)c2ccc(C(C)(C)C)cc2)c(=O)n(-c2ccccc2)n1C	n	x	x	x	x	x
Cc1ccccc1CSCCC(=O)NCCC1=CCCCC1	n	13µM	n	n	n	n[10 µM]
Cc1ccc(CCN2CC(C(=O)NCCN3CCCCCC3)CC2=O)cc1 (stereo not drawn)	n	n	n	n	n	n
Cn1c(-c2ccccc2)cc(=O)c2ccccc21	n	25µM	n	n	n	n
O=c1c2ccccc2nc2n1CC/C2=C\c1ccccc1[N+](=O)[O-]	n	n	n	n	n	n
COc1ccc2[nH]c3c(=O)n(CCCCC(=O)N4CCCC4)c(=S)[nH]c3c2c1	n	4.47µM	n	n	n	n
CCCOC(=O)c1c(NC(=O)C2CCCO2)sc(C(=O)OC)c1C (stereo not drawn)	x	10µM	n	n	2µM	x
O=C(CSc1nnc2scc(-c3ccccc3)n12)N1CCCc2ccccc21	n	n	n	n	11.2µM	n
CCOc1ccc(S(=O)(=O)N/N=C(\C)c2ccc(OC)cc2OC)cc1	x	x	n	n	22.4µM	n
CCC(=O)Nc1cc(ON=C(C)C)cc([N+](=O)[O-])c1	x	n	n	n	n	x
COC(=O)CN1C(=S)N(c2ccc(Cl)cc2)C(=O)C1CC(=O)Nc1ccc(F)cc1 (stereo not drawn)	n	n	n	n	u	n[10 µM]
O=C(CN(c1cccc(Br)c1)S(=O)(=O)c1ccccc1)N1CCc2ccccc2C1	n	x	x	x	x	x
COc1cccc(NC(=O)CC2Nc3cc(C)c(C)cc3NC2=O)c1 (stereo not drawn)	n	x	x	x	x	x
C/C(=C\C[Si](C)(C)C)CCC=O	x	u	x	n	n	n
O=C(CN1CCSC1=NCc1ccccc1)c1ccc(Cl)c(Cl)c1	n	n	n	n	13µM	n[10 µM]
CN(C)S(=O)(=O)c1cccc(C(=O)C2=C3SC=C(c4ccccc4)N3CC2)c1	n	n	n	n	2µM	n[10 µM]
COc1cc(O)ccc1-c1nc2cc(C)ccn2c1Nc1ccccc1C	n	x	x	x	x	x
CN(C)S(=O)(=O)c1ccc(S(=O)(=O)Nc2ccc3c(c2)oc2ccccc23)cc1	n	n	u	n	12.6µM	n[10 µM]
O=S(=O)(c1ccccc1)c1nc(-c2ccccc2)oc1N1CCOCC1	x	x	n[9.22 µM]	n	3.5µM	n[10 µM]
O=[N+]([O-])c1ccc(CSc2ncnc3c2ncn3[C@@H]2O[C@@H](CO)[C@@H](O)[C@H]2O)cc1	n	x	x	x	x	n[1.9 µM]
O=C(NCc1ccccc1)c1ccc(Cl)cc1[N+](=O)[O-]	n	13µM	n	n	n	n
CC(CCC#N)[N+](=O)[O-] (stereo not drawn)	x	n	x	n	n	n
CCC(C)[C@H](NC(=O)N1CCN(C)CC1)C(=O)OC (stereo partly drawn)	n	n	n	n	n	n[10 µM]
SMILES	IMPase cell inh	HPGD inh	HTT aggregate	IMPase Li cell	ALDH1A1 inh	HTT ATP protect
Cc1cc(N2C(=O)C=CC2=O)c([N+](=O)[O-])cc1C	x	2.82µM	u	n	0.794µM	n[10 µM]
O=[N+]([O-])c1ccc(CN2CCSCC2)cc1	x	x	n	n	n	n[10 µM]
CC(=O)/C(=N/Nc1ccccc1)N1CCOCC1	n	n	u	n	n	n[10 µM]
O=c1c(-c2ccccc2)nc2cnc(Oc3cccc(Cl)c3)nc2n1C[C@H]1CCCO1	x	x	x	n	u	n
COc1nc(-c2ccc(C)cc2)ccc1-c1noc(-c2ccc(C(C)(C)C)cc2)n1	n	x	x	x	x	x
COc1ccc2cnnc(SCC(=O)Nc3ccccc3)c2c1OC	x	25µM	n	n	u	n[10 µM]
Cc1ccccc1Nc1nnc(SCC2CCCCO2)s1 (stereo not drawn)	x	n	n	n	n	n[10 µM]
CC(C)=NOCc1ccc(-c2cn([C@@H]3COC[C@@H]3O)nn2)cc1	x	x	x	x	n[13.5 µM]	n[10 µM]
Cc1ccc(C(=O)O)cc1	x	n	x	n	u	n
O=C(O/N=C\c1ccc(N2CCCCC2)c([N+](=O)[O-])c1)c1ccc(Cl)cc1Cl	n	n	n	n	u	n
Cc1ccccc1C(=O)Nc1sc2c(c1C(=O)N1CCCCC1)CCC(C(C)(C)C)C2 (stereo not drawn)	n	x	x	x	x	x
Cn1c(=O)c2c(nc(N3CCCCCC3)n2Cc2cccc3ccccc23)n(C)c1=O	u	n	u	n	0.89µM	n[0.074 µM]
CCOC(=O)C1=C(C)NC(=S)NC1c1cc(C)sc1C (stereo not drawn)	x	x	n	n	40µM	x
N/C(CN1CCCCC1)=N\S(=O)(=O)c1cc(Cl)cc(Cl)c1	x	x	n[9.22 µM]	x	n	n[10 µM]
O=[N+]([O-])c1cccc(C(=Nc2ccccc2)NO)c1	n	n	n	n	n	n[10 µM]
COc1ccc(OC)c2c(=S)c3ccccc3[nH]c12	n	5µM	x	n	1.6µM	n
O=C(CCCSc1nnnn1-c1cccc2ccccc12)c1ccc(F)cc1	n	n	u	n	1.4µM	n
CC1(C)Cc2c(C#N)c(OCC(=O)c3ccc(Cl)cc3)nc(-c3ccoc3)c2CO1	n	x	n	x	0.4µM	n
COc1ccc(C2c3[nH]c4ccccc4c3CCN2C(=O)c2ccc(=O)n(C)n2)c(F)c1 (stereo not drawn)	x	x	n	x	n	n
O=C(CN(CCc1ccccc1)C(=O)Cn1nnc(-c2cccs2)n1)NCc1ccco1	n	n	n	n	13µM	n
COc1ccc(-c2nnc3ccc(SCC(=O)NCc4ccco4)nn23)cc1OC	n	14µM	n	n	n	n
Cc1cccc(-n2c(C)n[nH]c2=S)c1	n	n	n	n	n	3.5µM
COc1ccc(NC(=O)c2cc(-c3ccccc3)oc2C)cc1	x	22.4µM	n	n	u	x
CC(=O)c1ccc(NS(=O)(=O)Cc2ccccc2)cc1	n	25µM	n[9.22 µM]	n	n	n
Nc1c(S(=O)(=O)c2cccs2)c2nc3ccccc3nc2n1Cc1cccs1	u	u	n	n	u	n
SMILES	IMPase cell inh	HPGD inh	HTT aggregate	IMPase Li cell	ALDH1A1 inh	HTT ATP protect
CN1/C(=C\C=N\NC(=O)c2ccccc2Br)C(C)(C)c2ccccc21	x	n	11µM	n	28µM	n[10 µM]
Cc1cc(NS(=O)(=O)c2ccc(NC(=O)COc3ccc(Cl)cc3)cc2)nc(C)n1	n	x	x	x	x	x
CC1(C2CC2)NC(=O)N(CC(=O)Nc2ccccc2-c2ccccc2)C1=O (stereo not drawn)	x	x	n	n	18µM	n
O=Cc1ccc(-c2ccc(F)cc2)o1	x	x	n	n	1.4µM	n
CCOc1ccc(C(CC(=O)O)NC(=O)c2sc3ccccc3c2Cl)cc1 (stereo not drawn)	n	n	n	8.9µM	n	n[10 µM]
O=[N+]([O-])c1ccccc1CNc1ccc(F)c(Cl)c1	x	n	n	n	u	u
CCC1(C(=O)OC)NC(c2ccco2)C2C(=O)N(c3ccccc3)C(=O)C21 (stereo not drawn)	n	n	n	n	u	n
